In the library only some 8% were active in any assay of this set; here they are far more common.
KB-V1 cytotox = KB-V1 MDR subline cytotoxicity | KB-V1 MDR cells viability, CellTiter-Glo, 72 h | Potency, µM (titrated, usually from 46.1 µM), most hits filed as cytotoxic | 400,000 compounds, 3.4% hits | AID 1347076; note: % is set by controls: 0 for no effect and ±100 for the full control effect; nearly all actives have a fitted effect of over 60% in size
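Following 72 h at 37 degrees C with compound, KB-V1 cell viability was read by CellTiter-Glo luminescence, medium being phenol-red-free DMEM plus 10% FBS; concentration-response parameters came from normalized, curve-fitted qHTS data.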
HT1080 IDH1KD tx = kills HT-1080 cells with IDH1 knockdown. 360,000 compounds, 2% hits. AID 686971. HT-1080 IDH1 knockdown viability, ATP luminescence, 48 h. Potency, µM (top dose mostly 46.1 µM), without a hit: at the top dose activity, negative = toxicity, usual class: cytotoxic;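 note: 0% = DMSO wells and -100% = cell-free medium wells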
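Using the IDH1-knockdown HT-1080 line run in the same batch and compound series as the NT line, viability after 48 h at 37 °C was determined by CellTiter-Glo luminescence and expressed as % activity.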
MCF10A rereplic = inducers of DNA re-replication in MCF 10A breast cells; MCF 10A DNA re-replication, Hoechst nuclear intensity, 48 h; Potency, µM (top dose mostly 46.1 µM), inactives show at the highest dose activity, positive = re-replication, hits mostly activators; 350,000 compounds, 2.9% hits; AID 624296; note: % of control where 0% means no effect; nearly all actives have a fitted effect of over 50% in size
KB-3-1 cytotox = KB-3-1 parental cell cytotoxicity; KB-3-1 viability, CellTiter-Glo ATP luminescence, 72 h; Potency, µM (highest dose often 46.1 µM), hits mostly cytotoxic; 400,000 compounds, 1.4% hits; note: % is set by controls: 0 for no effect and ±100 for the full control effect; nearly all actives have a fitted effect of over 60% in size
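Cytotoxicity in the drug-sensitive parental line KB-3-1 was scored as loss of CellTiter-Glo luminescence following 72 h incubation with compound. Values come from curve fitting of normalized concentration-response data.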
SW480 rerep = induces DNA re-replication in SW480 colon adenocarcinoma cells; SW480 DNA re-replication, Hoechst DNA content imaging, 48 h; Potency, µM (series often up to 46.1 µM), without a hit: at the top dose re-replication activation, actives largely listed as activators; 340,000 compounds, 1.8% hits; AID 624297; note: % of control where 0% means no effect; nearly all actives have a fitted effect of over 55% in size
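Compounds, transferred as 23 nL by pin tool, were incubated with cells for 48 hr; DNA content per nucleus was then quantified by Hoechst staining and fluorescence plate imaging.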
HT1080-NT tox = kills 2HG-producing HT-1080-NT fibrosarcoma cells | Potency, µM (top dose mostly 46.1 µM), for the others: at the top dose activity, negative = less viability, actives largely listed as cytotoxic | AID 686970 | HT-1080-NT fibrosarcoma viability, CellTiter-Glo ATP luminescence, 48 h | 360,000 compounds, 1.6% hits;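 note: NT is the 2HG producing partner of a matched IDH1 knockdown line; 0% = DMSO-treated cells and -100% = media-only wells without cells; nearly all actives have a fitted effect of over 55% in size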
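HT-1080-NT; 750 cells/well; 5% FBS RPMI; 48 h compound, 37 degrees C; CellTiter-Glo luminescence; curve fitting and curve-class assignment.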
* marks the source's active call; other numbers are inactive results; i = inactive; ? = inconclusive; · = no result shown; ! = not confirmed by another sample; [ ] = remark or other dose. Calls come from the whole dose curve; as a rule, active = well fitted curve in the direction sought with a large enough effect; inconclusive = small, poorly fitted or top-dose-only effect, or another doubt; inactive = no such curve, though single readings can be large; an effect the other way counts as inactive or inconclusive. Potency is the fitted concentration of half-maximal effect.

SMILES | KB-V1 cytotox | HT1080 IDH1KD tx | MCF10A rereplic | KB-3-1 cytotox | SW480 rerep | HT1080-NT tox
COc1ccc(-n2c(C)c3c(OC)cccc(=O)c3c2C)cc1 | 18µM* | 15% | -4% | i | -5% | 13%
CC1CCCC(NC(=S)Nc2ccc(SC(F)F)cc2)C1C (stereo not given) | 23µM* | ? | ? | 18µM* | ? | ?
CN1CCN(NC(=O)c2cccc(C(F)(F)F)c2)CC1 | i | 17% | -2% | i | 5.8µM* | 25%
COc1ccc(OCC(=O)N2CCN(c3nnc(-c4ccccc4)c4ccccc34)CC2)cc1 | 2.6µM* | -4% | 8% | 23µM* | 7% | -26%
CCc1ccc2nc(N(CCN(C)C)C(=O)/C=C/c3cccs3)sc2c1 | ? | ? | ? | ? | ? | -4%
CCCc1nc(NCc2ccccn2)c2nnn(Cc3ccccc3F)c2n1 | 2.9µM* | 2% | 0% | ? | -46% | 5%
O=C(NN1C(=O)/C(=C/c2ccc(O)cc2)SC1=S)c1cccc(O)c1 | i | 11% | -6% | i | -11% | 0%
Cc1ccc(C(=O)c2oc3ccccc3c2N)cc1 | i | -24% | 10µM* | i | ? | ?
CCN(CC)C(=O)[C@H]1CC(CC(=O)NCCCn2ccnc2)C(=O)N2CCc3c([nH]c4ccc(OC)cc34)[C@]12C (stereo not given in full) | i | 10% | 2% | i | -8% | 17%
CC(Oc1ccccc1)C(=O)NNC(=O)c1ccccn1 (stereo not given) | 4.6µM* | ? | 25% | ? | ? | -22%
CCOC(=O)c1cc2ccc(OC(=O)c3ccco3)cc2oc1=O | i | ? | 3.3µM* | i | 30% | -4%
O=C1c2cc(Cl)ccc2-c2c(O)cc(Cl)cc21 | ? | 23µM* | 13µM* | ? | ? | 9.2µM*
CCOC(=O)N1CCN(C(=O)c2ccc(N(Cc3ccccc3)S(C)(=O)=O)cc2)CC1 | 16µM* | 4% | 0% | i | -2% | -2%
CCc1c(-c2cccc(Cl)c2)ncn1Cc1cccc(-c2ccccc2)c1 | 16µM* | ? | · | ? | · | ?
O=S(=O)(c1ccccc1)N1CCC(n2cnc3ccccc32)CC1 | ? | -1% | 5% | i | -5% | 6%
CN(CCCNC(=O)C1CCC(=O)N1Cc1ccccc1Cl)c1ccccc1 (stereo not given) | 23µM* | -16% | 13% | i | 5% | -2%
CCN(CC)C(=O)[C@H]1CC(CC(=O)NC/C=C(\C)CCC=C(C)C)C(=O)N2CCc3c([nH]c4ccc(OC)cc34)[C@]12C (stereo not given in full) | ? | 16µM* | ? | ? | ? | ?
O=C(Cn1ncc2c([nH]c3ccccc32)c1=O)NCCCN1CCN(c2ccc(F)cc2)CC1 | i | · | · | i | · | ·
CCCCn1c(SCC(=O)Nc2ccc3c(c2)OCO3)nc2c1c(=O)n(C)c(=O)n2C | 5.8µM* | -13% | -7% | 21µM* | 0% | 8%
COc1cc(/C=C2/CCc3ccccc3C2=O)cc(OC)c1OC | 12µM* | -23% | 18µM* | ? | ? | -17%
COCCNC(=O)c1cc2c(c(-c3cccc(-c4cc5ccccc5o4)c3)n1)[C@H](CCO)N(S(=O)C(C)(C)C)C2 (stereo not given in full) | 18µM* | ? | · | i | · | ?
COc1cccc(NC(=O)c2ccc(CN3CCN(c4ccccc4)CC3)cc2)c1 | ? | ? | ? | 8.9µM* | -2% | -24%
COc1ccccc1NC(=O)CSc1nncn1-c1ccccc1 | i | 2% | 4% | i | 2% | 9%
O=C(Cn1ncc(Cl)c(Cl)c1=O)NC1CCCCC1 | i | 15µM* | 1.3µM* | ? | 1.3µM* | 13µM*
COc1cc2nc(N3CCN(c4cc(C)ccc4C)CC3)nc(N)c2cc1OC | ? | 2.6µM* | 6.5µM* | ? | ? | 2.6µM*
SMILES | KB-V1 cytotox | HT1080 IDH1KD tx | MCF10A rereplic | KB-3-1 cytotox | SW480 rerep | HT1080-NT tox
COc1ccccc1N(CC(=O)NC1CCCCC1)C(=O)Cn1nnc(-c2ccc(C)o2)n1 | ? | -1% | 7% | i | -1% | -3%
COc1ccc(NC(=O)CN(C)C(=O)COc2ccccc2Cc2ccccc2)cc1 | i | -5% | -1% | i | -32% | 2%[9.24 µM]
Cc1cc(S(=O)(=O)N2CCN(c3ccccc3C)CC2)ccc1F | i | -24% | 10% | i | -5% | -6%
CC1=C([N+](=O)[O-])C(c2ccccc2)C2=C(N1)c1ccccc1C2=O (stereo not given) | 4.6µM* | ? | ? | 0.82µM* | ? | ?
COc1cc2c(cc1OC)C1=C(C#N)CC/C(=N\S(=O)(=O)c3cccc(Cl)c3)N1CC2 | 16µM* | ? | 2% | ? | 4% | -14%
Cc1noc(C)c1C(=O)Nc1sc2c(c1C(N)=O)CCC2 | i | 12% | -3% | i | -7% | 9%
CCC1CCC(N2CCN(c3cccc(OC)c3)CC2)CC1 (stereo not given) | i | -4% | 5.2µM* | i | -54% | 4%
CCOC(=O)c1ccc(NC(=O)C23CCC(C)(C(=O)O2)C3(C)C)cc1 (stereo not given) | ? | -10% | 5% | i | 13% | -4%
C=Cc1cc2c(cc1O)CCC1C2CCC2(C)C(O)CCC12 (stereo not given) | ? | ? | 10µM* | 18µM* | ? | ?
COc1ccc(C(N)c2csc(Nc3ccc(C(F)(F)F)cn3)n2)cc1 (stereo not given) | i | ? | · | i | · | ?
CC(=O)c1ccc(Nc2cc(C)nc3ccccc23)cc1 | ? | 12µM* | ? | ? | 18µM* | ?
CC(C)C(OC(=O)CN1C(=O)COc2ccccc21)C(=O)NC1CCCC1 (stereo not given) | 6.5µM* | 2% | -2% | i | -7% | 15%
Cc1ccc(NC(=O)CN(C)CC(=O)N(C)Cc2ccccc2)cc1 | i | 7% | -2% | i | -4% | -6%
Cc1ccc(-c2cc(C(F)(F)F)n3ncc(C(=O)N4CCCc5ccccc54)c3n2)cc1 | i | -4% | -5% | i | 14% | -9%
COC(=O)c1[nH]c2ccc(Br)cc2c1NC(=O)CN1CCN(C2CCCCC2)CC1 | ? | 18µM* | ? | ? | ? | 23µM*
COc1cc(/C=C2\CCc3ccccc3C2=O)cc(OC)c1OC | ? | ? | ? | ? | ? | -13%
CNc1c(NS(=O)(=O)c2ccc(F)c(Cl)c2)c(=O)oc2ccccc12 | i | ? | 3% | i | 1% | -17%
